PNC assembly inh – blocks assembly of the perinucleolar compartment; PC3M PTB-GFP, PNC prevalence imaging, 16 h; active compounds read low; activity change (PNC), negative = inhibition, % at 10 µM; 140,000 tested, 3.1% active;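 active = readout at or below -70, meaning at least 70% loss of cells showing the perinucleolar compartment, a nuclear body marking cancer cells; inconclusive = readout between -30 and a set limit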
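Compounds are pinned in duplicate onto adhered PC3M cells stably expressing GFP-tagged PTB and incubated 16 h at 37 C. Cells are then fixed, nuclei stained with Hoechst, and PNC-positive cells counted.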
KDM4E inh – blocks human JMJD2E demethylase activity; 230,000 tested, 1.6% active; Potency, µM (doses to about 57.1 µM), most hits filed as inhibitors; JMJD2E catalytic domain, FDH-coupled NADH fluorescence (FDH is formaldehyde dehydrogenase); B2RXH2; active = well fitted inhibition curve with a large enough effect, not every such curve was filed as active; inconclusive = small, poorly fitted or top-dose-only effect, or another doubt; inactive = no such curve, though single readings can be large or run the other way; note: nearly all actives have a fitted effect of over 50% in size
Target sequence (B2RXH2 1-337 limits assumed): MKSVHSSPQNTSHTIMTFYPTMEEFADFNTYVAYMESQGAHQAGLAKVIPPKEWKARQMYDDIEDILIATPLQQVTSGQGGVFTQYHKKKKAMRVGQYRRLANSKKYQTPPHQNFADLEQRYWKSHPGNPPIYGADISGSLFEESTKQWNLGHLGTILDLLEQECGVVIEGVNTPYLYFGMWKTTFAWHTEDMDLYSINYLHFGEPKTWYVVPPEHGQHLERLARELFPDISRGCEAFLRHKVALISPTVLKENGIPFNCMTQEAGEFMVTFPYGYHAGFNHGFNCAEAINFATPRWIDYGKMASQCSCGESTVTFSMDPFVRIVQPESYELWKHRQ
Tau fluor cs – counter-screen for tau fibril formation inhibitors. tau K18 P301L Alexa594 fluorescence, heparin fibrillization. Potency, µM (highest dose often 57.7 µM). 280,000 tested, 0.93% active. AID 1463; note: nearly all actives have a fitted effect of over 55% in size
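Human K18 P301L tau (15 uM unlabeled plus 0.24 uM Alexa 594-labeled, final) in 100 mM sodium acetate pH 7 was mixed with compound and 20 uM heparin and incubated 6 hr at 37 C.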
Tau fibril FP – blocks human tau fibril formation measured by polarization. P10636. K18 P301L tau heparin fibrillization, Alexa594 FP, 6 h. Potency, µM (highest dose often 57.7 µM), most hits filed as inhibitors. 280,000 tested, 0.39% active. AID 1468; note: nearly all actives have a fitted effect of over 55% in size
Target sequence (P10636 561-689 P618L limits assumed): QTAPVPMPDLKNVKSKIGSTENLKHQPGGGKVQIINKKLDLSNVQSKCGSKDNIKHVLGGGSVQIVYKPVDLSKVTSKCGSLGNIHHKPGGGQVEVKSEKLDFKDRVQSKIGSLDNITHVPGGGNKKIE
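Steps: dispense K18 P301L tau (15 uM plus 0.24 uM Alexa 594 tracer, final) in pH 7 sodium acetate; add compound; add heparin (20 uM final); incubate 6 hr, 37 C; add ThT (30 uM final); after 1 hr ambient, read FP.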
NPSR antag – neuropeptide S receptor (human) antagonism, cAMP; Q6W5P4; 220,000 tested, 1% active; Potency, µM (doses to about 38.3 µM), most hits filed as inhibitors; CHO-NPSR cells, cAMP TR-FRET, antagonist mode; AID 1461; note: nearly all actives have a fitted effect of over 50% in size
Tau ThT inhib – tau fibrillization inhibition (ThT binding); 270,000 tested, 2.1% active; P10636; Potency, µM (series often up to 57.4 µM), hits mostly inhibitors; recombinant tau K18 P301L (four-repeat tau fragment), heparin-induced fibrillization, ThT fluorescence; note: nearly all actives have a fitted effect of over 55% in size
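Aggregation was driven by heparin (20 uM final) acting on recombinant tau […] bearing P301L in 100 mM sodium acetate pH 7; fibrils were detected with Thioflavin T.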
Numbers stand for hits; i = inactive; ? = inconclusive; nt = no result given; ! = not active in a repeat; [ ] = remark or other dose. In the library only some 5.1% were active in any assay of this set; here they are far more common. Unless noted, calls come from the whole dose curve; as a rule, active = well fitted curve in the direction sought with a large enough effect; inconclusive = small, poorly fitted or top-dose-only effect, or another doubt; inactive = no such curve, though single readings can be large; an effect the other way counts as inactive or inconclusive.

SMILES	PNC assembly inh	KDM4E inh	Tau fluor cs	Tau fibril FP	NPSR antag	Tau ThT inhib
CCOc1ccc(NS(=O)(=O)c2ccc3[nH]cc(C(=O)N4CCCCCC4)c(=O)c3c2)cc1	nt	nt	i	i	nt	i
O=C(Cn1c(=O)nc(-c2ccccc2)c2ccccc21)NCCc1ccc(Cl)cc1	nt	nt	i	i	nt	i
N/C(=N\OC(=O)COc1ccc(Br)cc1)c1ccncc1	-102	i	i	i	i	i
Cc1cc(N2CCCC2)ccc1/C=C1/C(=O)N(C)C(=S)N1C	nt	i	i	?	i	?
COc1ccc(/C=N/N(Cc2ccccc2)c2ccccc2)cc1O	nt	i	14µM[quencher]	?	i	?
N#CCC1c2ccccc2CCN1C(=O)Nc1cccc(Cl)c1 (stereo not given)	i	i	i	i	i	i
CCC1C/C(=C/c2ccco2)C(=O)/C(=C/c2ccco2)C1 (stereo not given)	-119	i	i	?	i	?
CCCC(=O)Nc1cccc(-c2nc3cc(C)c(C)cc3o2)c1	i	?	i	i	i	i
O=C(Cn1c(=O)n(Cc2ccc3c(c2)OCO3)c(=O)c2ccc(C(=O)NC3CCCCC3)cc21)Nc1ccccc1F	nt	nt	i	?	nt	i
Cc1cc(-c2ccc([N+](=O)[O-])cc2)nc2ccccc12	nt	i	?	i	i	?
COc1ccc(S(=O)(=O)NCC(c2ccco2)S(=O)(=O)c2cccs2)cc1F (stereo not given)	nt	nt	i	i	nt	i
O=C(NCc1ccc2c(c1)OCO2)C12CN(Cc3ccccc3)CC1C(c1cccc([N+](=O)[O-])c1)=NO2 (stereo not given)	-87	i	i	i	i	i
CCOc1ccc(NC(=O)CSc2nc3c(c(=O)[nH]2)CCCC3)cc1	nt	nt	i	i	nt	i
COc1ccc(-c2noc(CN(C)CCC3CCCCO3)n2)cc1 (stereo not given)	nt	i	i[2.34 µM]	i[2.34 µM]	i	i
COc1ccccc1CNC(=O)CSc1nc2nc(C)c(Cc3ccccc3C)c(C)n2n1	nt	nt	i	i	nt	?
CCOc1ccccc1NC(=O)C(OC(=O)c1ccc(CC)cc1)c1ccccc1 (stereo not given)	i	i	i	i	i	i
COc1ccc(-c2nc(SCC(=O)NC3CCCC3)c(-c3ccc(OC)cc3)[nH]2)cc1	i	i	13µM![quencher]	i	i	?
COc1ccc(C(=O)CSc2nnc(-c3ccco3)n2C)cc1	i	i	i	i	i	i
O=C(NNC(=O)c1cc(O)c(O)c(O)c1)NC1CCCCC1	i	7.1µM	i	i	i	?
CCOC(=O)COc1ccc(CC)cc1C(=O)c1ccn2nc(-c3ccccc3)cc2n1	nt	nt	i	i	nt	i
CCn1c(/C=C/N(C(C)=O)c2ccccc2)[n+](CC)c2ccc(Cl)cc21	?	i	i	i	i	i
O=C(Nc1cccc(Cl)c1)N(CCCN1CCOCC1)Cc1ccccc1F	i	i	?	?	i	i
COc1ccc(OC)c(C2CC(=O)N3CN(c4ccccc4F)CSC3=C2C#N)c1 (stereo not given)	i	2.2µM	i	25µM	i	28µM
CSc1ccc(CC2C(=O)Nc3ccccc32)cc1 (stereo not given)	nt	nt	i	i	nt	?
CC(=O)Nc1ccc(NC(=O)C2CCCN2S(=O)(=O)c2ccc3c(c2)CCCC(=O)N3)cc1 (stereo not given)	nt	nt	i	i	nt	i
SMILES	PNC assembly inh	KDM4E inh	Tau fluor cs	Tau fibril FP	NPSR antag	Tau ThT inhib
CCOc1ccc(C(=O)NC(=S)Nc2ccc(N3CCCCC3)cc2)cc1[N+](=O)[O-]	i	i	?	i	i	3.55µM
O=C(O)CCCCCN1C(=O)/C(=C/c2ccncc2)SC1=S	?	22µM	i	i	i	?
CCOC(=O)CC1=C(C(=O)OCC)C(c2ccc(C)o2)C(C#N)=C(N)O1 (stereo not given)	?	i	i	i	i	i
CC(C)(C)NC(=O)Cn1c(SCC(N)=O)nc2ccccc21	i	i	i	i	i	i
CCOc1ccccc1NC(=O)Cn1c(=O)n(-c2ccc(C)c(C)c2)c(=O)c2oc3ccccc3c21	nt	nt	i	i	nt	i
Cn1c(O)c(N=Nc2nc(-c3ccccc3)cs2)c2ccccc21	i	i	i	i	i	2µM
CCCCCc1cc(=O)oc2c(C(CCN3CCCC3)c3cc(OC)c(OC)c(OC)c3)c(OC)cc(OC)c12 (stereo not given)	nt	22.4µM	i	i	?	?
Cc1ccc(NC(=O)N2CCC(CN3CCCC3)CC2)c(C)c1	nt	nt	i	i	nt	i
CCC1=C/C(=C/N(C)c2ccccc2)C(=O)S1	i	i	?	?	i	25µM
Cc1nc2ccn(Cc3cccnc3)c(=O)c2cc1C(=O)N1CCN(c2ccccc2)CC1	nt	nt	i	i	nt	i
C=CCN1C(=O)/C(=C/c2ccc(OCC(=O)O)cc2)S/C1=N/c1nccs1	?	i	i	i	i	?
[O-]/C(=C(\C(=S)Nc1cccc2ccccc12)[n+]1cccc(CO)c1)c1ccc(Cl)s1	nt	12.6µM	?	?	i	14.1µM
O=C(Cc1cccs1)N/N=C/c1ccccc1	nt	i	i	i	i	i
O=C(OCC1OC2C(Oc3nc(=O)ccn32)C1O)c1ccccc1 (stereo not given)	?	i	i	i	i	i
CC(C)CCNc1nc2c(S(=O)(=O)c3ccc(Br)cc3)nnn2c2ccsc12	nt	nt	i	i	nt	i
CC(=O)N(C)C1=C(O)c2ccccc2C(=O)C1=O	i	i	i	?	i	28.2µM
CC(C)C(=O)N(c1ccc2oc(=O)sc2c1)S(=O)(=O)c1cccs1	i	i	i	?	i	?
COC(=O)/C(=C1/Oc2cc(C)oc(=O)c2S1)C(F)(F)F	-100	i	i	?	?	8.9µM
C/C(CCC(=O)O)=N/Nc1ccc([N+](=O)[O-])cc1[N+](=O)[O-]	-87	i	i	i	i	?
Cc1ccc(Cl)cc1NC(=O)CN1C=NS(=O)(=O)c2ccccc21	nt	nt	i	i	nt	i
COc1ccc(C(c2nnnn2CC2CCCO2)N2CCN(c3ccc(F)cc3)CC2)cc1 (stereo not given)	-86	i	i	i	i	i
Cc1nc2c(C(=O)NCCc3ccc(Cl)cc3)c[nH]n2c(=O)c1Cc1ccc(Cl)cc1	nt	nt	?	i	nt	28µM
Cc1cc(C)c(NC(=O)Nc2ccccc2)c(Cl)c1	-113.8	i	i	i	i	i
Cc1c(C(=O)N2CCOCC2)oc2c1-c1nn(CC(=O)NCc3ccccc3)cc1CC2	nt	nt	i	i	nt	i
CCOc1ccc(-c2csc(/C(C#N)=C\c3ccc(O)c([N+](=O)[O-])c3)n2)cc1	?	i	7.1µM[quencher]	?	i	1.3µM
O=C(Nc1ccc(F)cc1)Nc1nnc(COc2ccccc2F)s1	nt	i	?	14µM	i	i
CC(/C=C1\SC(=O)N(CC(=O)Nc2cccc(O)c2)C1=O)=C\c1ccccc1	i	i	6.3µM[quencher]	16µM	?	i
Cc1ccc(C(=O)NCC(c2cccs2)S(=O)(=O)c2cccs2)cc1 (stereo not given)	nt	nt	i	i	nt	i
CCOC(=O)[C@]1(C(NC(=O)OC)c2cccc(C)c2)CCCC1=O (stereo not given in full)	nt	nt	i[11.6 µM]	i[11.6 µM]	nt	i[11.5 µM]
